Test results published in PubChem BioAssay (NCI).
The panel holds about 83,000 compounds, 20% with a hit somewhere; the sample as a whole holds those more often.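 Negative percent growth values reflect cell death: -40 means 40% of the cells present at the start died, and -100 means all died.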 Active and inactive are the calls of the source. Rule for the calls: active = growth percent below 10; inactive = the rest.

Assays:
Test in all cases: NCI-60 one-dose screen, 48 h (100 = growth as untreated, 0 = no growth, -100 = all killed)
Settings in all cases: 10 µM unless noted
RPMI-8226 leukemia = system: RPMI-8226 leukemia
OVCAR-5 ovarian = system: OVCAR-5 ovarian
OVCAR-4 ovarian = system: OVCAR-4 ovarian
SK-OV-3 ovarian = system: SK-OV-3 ovarian
IGROV1 ovarian = system: IGROV1 ovarian
OVCAR-3 ovarian = system: OVCAR-3 ovarian
HS 578T breast = system: HS 578T breast
NCI/ADR-RES ovarian = system: NCI/ADR-RES ovarian
OVCAR-8 ovarian = system: OVCAR-8 ovarian

Measured: growth

NC1=C(c2nn[nH]n2)C(c2ccccc2Cl)c2ccc3ccccc3c2O1 (stereo not given)
inactive: RPMI-8226 leukemia 71.7% | OVCAR-5 ovarian 109% | OVCAR-4 ovarian 81.5% | SK-OV-3 ovarian 86.2% | IGROV1 ovarian 63.2% | OVCAR-3 ovarian 69.6% | HS 578T breast 80.3% | NCI/ADR-RES ovarian 55.9%

Nc1nc(-c2cccc3ccccc23)cc2ccccc12
inactive: OVCAR-8 ovarian 17.9% | OVCAR-4 ovarian 61.4%
active: RPMI-8226 leukemia 4.38% | SK-OV-3 ovarian 8.91% | IGROV1 ovarian -48.5% | OVCAR-3 ovarian -32.2% | HS 578T breast -4.65% | NCI/ADR-RES ovarian 2.9%

O=C(CSc1nc2ccccc2[nH]1)Nc1cccc(Cl)c1
inactive: RPMI-8226 leukemia 102% | OVCAR-5 ovarian 98.7% | OVCAR-4 ovarian 95.7% | SK-OV-3 ovarian 97.9% | IGROV1 ovarian 96.2% | OVCAR-3 ovarian 102% | HS 578T breast 91.9% | NCI/ADR-RES ovarian 103%

CN1CCN(c2ccc(-c3ccc4ncc(C#N)c(Nc5ccc(F)c(Cl)c5)c4c3)cc2)CC1
inactive: OVCAR-5 ovarian 57.6% | OVCAR-4 ovarian 46.8% | SK-OV-3 ovarian 27% | IGROV1 ovarian 11.4% | OVCAR-3 ovarian 59.8% | HS 578T breast 43.3% | NCI/ADR-RES ovarian 50.5%
active: RPMI-8226 leukemia 4.87%

Nc1ccccc1-c1cc2c(c3c1[nH]c1ccccc13)CCCCC2
inactive: RPMI-8226 leukemia 99.3% | OVCAR-5 ovarian 108% | OVCAR-4 ovarian 105% | SK-OV-3 ovarian 115% | IGROV1 ovarian 97% | OVCAR-3 ovarian 102% | HS 578T breast 95.2% | NCI/ADR-RES ovarian 94.8%

COc1c(B(O)O)cc(C)cc1-c1nc2ccc3[nH]ncc3c2c2c1CCCC2
inactive: RPMI-8226 leukemia 35.6% | OVCAR-5 ovarian 89.3% | OVCAR-4 ovarian 102% | SK-OV-3 ovarian 63.5% | IGROV1 ovarian 60.8% | OVCAR-3 ovarian 102% | HS 578T breast 18.2% | NCI/ADR-RES ovarian 55.7%

CC(=O)N1CCN(c2ccc(OCC3CO[C@](Cn4ccnc4)(c4ccc(Cl)cc4Cl)O3)cc2)CC1 (stereo not given in full)
inactive: RPMI-8226 leukemia 43.8% | OVCAR-8 ovarian 83.9% | OVCAR-4 ovarian 67.6% | SK-OV-3 ovarian 95.5% | IGROV1 ovarian 80.2% | OVCAR-3 ovarian 99% | HS 578T breast 102% | NCI/ADR-RES ovarian 84.4%

COc1ccc(-c2nc(NN)c3c(C)nn(-c4ccc(F)cc4)c3n2)cc1
inactive: RPMI-8226 leukemia 54.8% | OVCAR-5 ovarian 95.6% | OVCAR-4 ovarian 62.7% | SK-OV-3 ovarian 29.4% | IGROV1 ovarian 51.2% | OVCAR-3 ovarian 12% | HS 578T breast 25% | NCI/ADR-RES ovarian 34.7%

COc1ccc(OC)c(/C=C/C(=O)N/N=C/c2ccccc2)c1
active: OVCAR-3 ovarian 6.02% | NCI/ADR-RES ovarian 8.51%
inactive: RPMI-8226 leukemia 54.4% | OVCAR-8 ovarian 54.8% | OVCAR-4 ovarian 78.2% | SK-OV-3 ovarian 60% | IGROV1 ovarian 38.5% | HS 578T breast 66.5%

COc1ccc(-c2conc2-c2ccccc2)cc1
active: OVCAR-3 ovarian -28.5% | HS 578T breast 7.75% | NCI/ADR-RES ovarian 6.05%
inactive: RPMI-8226 leukemia 32.7% | OVCAR-5 ovarian 27.7% | OVCAR-4 ovarian 47.8% | SK-OV-3 ovarian 38.2% | IGROV1 ovarian 26.2%

COc1cc(OCc2cccc(-c3ccc(C(O)c4nccs4)cc3)c2C)cc(OC)c1CNCCNC(C)=O (stereo not given)
inactive: OVCAR-8 ovarian 96.1% | OVCAR-5 ovarian 98.5% | OVCAR-4 ovarian 91.8% | SK-OV-3 ovarian 113% | IGROV1 ovarian 103% | OVCAR-3 ovarian 109% | HS 578T breast 105% | NCI/ADR-RES ovarian 101%

O=c1cc(SCc2ccccc2)nc[nH]1
inactive: OVCAR-4 ovarian 117% | SK-OV-3 ovarian 114% | IGROV1 ovarian 111% | OVCAR-3 ovarian 114% | HS 578T breast 119% | NCI/ADR-RES ovarian 101%

COc1ccc(-c2nc(NCCO)[nH]c(=O)c2C#N)cc1
inactive: OVCAR-8 ovarian 107% | OVCAR-5 ovarian 92.8% | OVCAR-4 ovarian 107% | SK-OV-3 ovarian 97.7% | OVCAR-3 ovarian 111% | HS 578T breast 106% | NCI/ADR-RES ovarian 98.1%

C(=N/Nc1ncnc2nc[nH]c12)/c1ccccn1
inactive: OVCAR-8 ovarian 28.5% | OVCAR-5 ovarian 50.8% | OVCAR-4 ovarian 31.9% | SK-OV-3 ovarian 28.9% | OVCAR-3 ovarian 51% | HS 578T breast 64.1%
active: IGROV1 ovarian -8.74%

O=C(N/N=C/[C@H](O)[C@H](O)[C@H](O)CO)c1ccc(NC(=O)c2cccnc2)cc1
inactive: OVCAR-8 ovarian 102% | OVCAR-5 ovarian 102% | OVCAR-4 ovarian 110% | SK-OV-3 ovarian 110% | IGROV1 ovarian 107% | OVCAR-3 ovarian 118% | HS 578T breast 98.4% | NCI/ADR-RES ovarian 109%

COc1ccccc1/C=C1\Oc2cc(OCCN3CCC(Cc4ccccc4)CC3)ccc2C1=O
inactive: OVCAR-8 ovarian 81.2% | OVCAR-5 ovarian 89.3% | OVCAR-4 ovarian 93.2% | SK-OV-3 ovarian 106% | IGROV1 ovarian 82.6% | OVCAR-3 ovarian 98% | HS 578T breast 82.8% | NCI/ADR-RES ovarian 89.2%

NCCNc1nc2ccccc2c2c(=O)c3cc(F)ccc3sc12
inactive: OVCAR-5 ovarian 91.4% | OVCAR-4 ovarian 60.3% | SK-OV-3 ovarian 83.3% | IGROV1 ovarian 70.9% | OVCAR-3 ovarian 66.8% | HS 578T breast 74.8% | NCI/ADR-RES ovarian 78.8%

COc1ccc(C(=O)COC(=O)[C@H](C[Se][Se]C[C@H](NC(=O)c2ccc(Br)cc2F)C(=O)OCC(=O)c2ccc(OC)cc2)NC(=O)c2ccc(Br)cc2F)cc1
active: OVCAR-8 ovarian -64.2% | OVCAR-5 ovarian -68.2% | OVCAR-4 ovarian -87.9% | SK-OV-3 ovarian -91.9% | IGROV1 ovarian -86.1% | OVCAR-3 ovarian -86.3% | HS 578T breast -6.55% | NCI/ADR-RES ovarian -60%

COc1ccc(-c2[nH]c3ccc(OC)cc3c2/C=C(\C#N)S(=O)(=O)c2ccccc2)cc1
inactive: OVCAR-8 ovarian 42.2% | OVCAR-5 ovarian 63.3% | SK-OV-3 ovarian 31.9% | IGROV1 ovarian 48.6% | HS 578T breast 13.4% | NCI/ADR-RES ovarian 14.3%
active: OVCAR-4 ovarian -20.8% | OVCAR-3 ovarian -1.23%

CCOC(=O)CCN(C(=O)Nc1ccccc1)C1CCCCC1
inactive: OVCAR-8 ovarian 128% | OVCAR-5 ovarian 87.4% | OVCAR-4 ovarian 113% | SK-OV-3 ovarian 112% | IGROV1 ovarian 93.2% | OVCAR-3 ovarian 118% | HS 578T breast 107% | NCI/ADR-RES ovarian 106%

COc1ccc2c(c1)/C(=C/c1sc(=S)n(Cc3ccco3)c1O)C=N2
inactive: RPMI-8226 leukemia 18.5% | OVCAR-5 ovarian 76.8% | OVCAR-4 ovarian 73.7% | SK-OV-3 ovarian 68.6% | IGROV1 ovarian 47.8% | OVCAR-3 ovarian 22.9% | NCI/ADR-RES ovarian 13.3%

O=C(N/N=C/[C@@H](O)[C@H](O)[C@H](O)CO)c1ccc(NC(=O)c2cccnc2)cc1
inactive: OVCAR-8 ovarian 105% | OVCAR-5 ovarian 103% | OVCAR-4 ovarian 114% | SK-OV-3 ovarian 99.1% | IGROV1 ovarian 109% | OVCAR-3 ovarian 112% | HS 578T breast 104% | NCI/ADR-RES ovarian 112%

C/C(=C(/c1ccccc1)c1ccc(N2C(=O)c3cccc4c(N5CCN(C)CC5)ccc(c34)C2=O)cc1)c1ccccc1
inactive: OVCAR-8 ovarian 83% | OVCAR-5 ovarian 91.9% | OVCAR-4 ovarian 56.6% | SK-OV-3 ovarian 106% | IGROV1 ovarian 69% | OVCAR-3 ovarian 82.7% | HS 578T breast 97.9% | NCI/ADR-RES ovarian 84.9%

Cc1ccc(-c2nc(N3CCN(CC(=O)Nc4ccc(Cl)c(C(F)(F)F)c4)CC3)c3ccccc3n2)cc1
inactive: OVCAR-8 ovarian 88.9% | OVCAR-5 ovarian 89.9% | OVCAR-4 ovarian 102% | SK-OV-3 ovarian 84.7% | IGROV1 ovarian 99.8% | OVCAR-3 ovarian 102% | NCI/ADR-RES ovarian 86.5%
